Test results from PubChem BioAssay AID2736 (Broad Institute, 2010).
The list shows a part of the results. Unmarked numbers belong to inactive results. Activity calls are given as the source filed them.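 Rule for the calls: active = every replicate shows more than 75% inhibition of signal versus neutral control wells; inconclusive = half to three quarters of replicates exceed 75% inhibition; inactive = fewer than half of replicates exceed 75% inhibition.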

Test: Vibrio harveyi AI-2 signaling luminescence modulation – JMH597 strain, confirmation (AID 2736)
Conditions: Vibrio harveyi JMH597 AI-2 quorum sensing luminescence, 9 h; at 7.5 µM; active compounds read high; luxN and CqsS knockout, AI-2 only

SMILES | inhibition
CC(CNc1ccc([N+](=O)[O-])cc1)NC(=O)c1ccccc1Br (stereo not drawn) | 8.81%
O=C(/C=C/c1ccc2c(c1)OCO2)NCc1ccc(F)cc1 | 94.2% (active)
CCOc1ccc(/C=N/NC(N)=S)cc1 | 94.3% (active)
Cc1ccc(Oc2cnn(-c3ccccc3)c(=O)c2Br)cc1 | 99.3% (active)
Cc1ccsc1C(=O)OCC(=O)c1cc2ccccc2o1 | 96.8% (active)
O=C(COc1ncnc2ccccc12)NC(=O)NCc1ccccc1 | 96.5% (active)
Cc1ccccc1C(=O)Nc1ccc(N2CCCCCC2)cc1 | 94.5% (active)
Cc1cccc(CSc2ccc(-c3cccs3)nn2)c1 | 96.9% (active)
COC(=O)c1ccc(SCc2ccccc2)nc1 | 97.3% (active)
O=C(c1cc(-c2cccc(O)c2)on1)N1CCc2ccccc2C1 | 94.4% (active)
S=C(NCc1ccc(Cl)cc1)NC1CCCCC1 | 95.5% (active)
N/C(=N\OC(=O)CCc1ccccc1)c1cccnc1 | 93.1% (active)
CCOC(=O)c1nn(-c2cccc(C)c2)cc1C(=O)c1ccccc1 | 93.5% (active)
O=C(CCC(=O)c1cccs1)Nc1nc2ccccc2s1 | 97.8% (active)
Cc1ccc(NS(=O)(=O)c2ccc3c(c2)NC(=O)CO3)cc1 | 95% (active)
O=C(Cn1cnc2ccccc2c1=O)Nc1cccc(S(=O)(=O)N2CCCCC2)c1 | 88.6% (active)
CN(Cc1cnccn1)C(=O)c1cc(COc2cccc(C(F)(F)F)c2)on1 | 97.2% (active)

SMILES | inhibition
O=S(=O)(Nc1cccc(Oc2ccc(Cl)cc2)n1)c1ccc(F)cc1 | 99.7% (active)
Cc1ccccc1NC(=O)CCOc1ccccc1 | 91.6% (active)
Cc1cc(C(=O)OCC(=O)Nc2ccc(F)c(F)c2)c(C)o1 | 97.8% (active)
CC(C)(C)c1ccc(OC2=CS(=O)(=O)c3ccccc32)cc1 | 96.6% (active)
Cc1nn(CC(=O)Nc2ccc(F)cc2)c(=O)c2ccccc12 | 99% (active)
Cc1ccc(Cc2nc(-c3cccc(C)c3)no2)cc1 | 94.6% (active)
O=C1COc2ccc(S(=O)(=O)Nc3ccc(OC(F)(F)F)cc3)cc2N1 | 99.2% (active)
COc1cccc(NC(=O)NCc2ccc(F)cc2)c1 | 95.3% (active)
CC(=O)c1cccc(OCc2cc(C(=O)NC(C)Cc3cccnc3)no2)c1 (stereo not drawn) | 95.5% (active)
O=C(/C=C/c1ccc2c(c1)OCCO2)c1ccc(O)cc1 | 95.7% (active)
Cc1cc(CN(C)C(=O)c2cc(COc3ccc(C)c(C)c3)on2)n[nH]1 | 97.5% (active)
COC(=O)C1CCN(C(=O)c2ccc3oc(Cc4ccc(Cl)cc4)nc3c2)CC1 | 96.4% (active)
COc1ccc(/C(N)=N/OC(=O)Cc2ccccc2)cc1 | 96% (active)
O=C(COC(=O)C1CCCCC1)Nc1ccc([N+](=O)[O-])cc1 | 95.3% (active)
O=C(Nc1ccc(F)c(Cl)c1)C1CCN(S(=O)(=O)c2cccnc2)CC1 | 98.4% (active)
Cc1ccc(NC(=O)C2CC2c2ccccc2)cc1 (stereo not drawn) | 94.7% (active)
